# Assay results taken from PubChem BioAssay (NCI).
# Compounds without any hit were thinned out: in the full panel of roughly 79,000, 15% have a hit. Values without a mark were called inactive. Active and inactive are the calls of the source. Cut-off read from the data, not from the text of the source: active = growth inhibition above about 70%; inactive = the rest.
# Experiments:
# [1] = NCI Yeast Anticancer Drug Screen. Data for the rad50 strain (AID 155);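 note: 0% = growth of vehicle-only cultures of the same strain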; conditions: S. cerevisiae rad50 strain growth inhibition, hits give high values
# Outline: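 DNA repair mutant yeast, compound exposure, growth read-out; inhibition is taken relative to vehicle.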
# [2] = NCI Yeast Anticancer Drug Screen. Data for the mec2-1 strain (AID 157); conditions: S. cerevisiae mec2-1 strain, hits give high values
# Outline: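 Readout is yeast growth inhibition, normalised to vehicle-treated controls, in the mec2-1 strain exposed to compound.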
# [3] = NCI Yeast Anticancer Drug Screen. Data for the sgs1 mgt1 strain (AID 161);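 note: 0% = growth of cultures given vehicle only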; conditions: S. cerevisiae sgs1 mgt1 strain, hits give high values
# Outline: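 Growth of a repair-deficient yeast mutant was monitored after compound treatment and expressed as inhibition relative to vehicle-treated cultures.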
# [4] = NCI Yeast Anticancer Drug Screen. Data for the cln2 rad14 strain (AID 165);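 note: 0% = growth equal to vehicle treated cultures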; conditions: S. cerevisiae cln2 rad14 strain, hits give high values
# Outline: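 Relative to vehicle controls, growth inhibition of compound-treated cln2 rad14 yeast was recorded.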
# [5] = NCI Yeast Anticancer Drug Screen. Data for the bub3 strain (AID 167); conditions: S. cerevisiae bub3 mutant strain, hits give high values
# Outline: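 In this screen, a yeast mutant lacking normal mitotic checkpoint function is challenged with compound. Relative growth versus vehicle gives the inhibition value.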
# [6] = NCI Yeast Anticancer Drug Screen. Data for the mlh1 rad18 strain (AID 175); conditions: S. cerevisiae mlh1 rad18 strain growth inhibition, hits give high values
# Outline: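 Test agents were incubated with a yeast strain of defined genotype (DNA damage repair defect). Inhibition of growth was derived by comparison with vehicle-exposed cultures.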
# [7] = at 5.0 µM (retest, dose inferred, filed as 0.5)
# [8] = at 50.0 µM (retest, dose inferred, filed as 5.0)
SMILES,"growth inhibition [1, 7]","growth inhibition [1, 8]",growth inhibition ([1]; at 50.0 µM),"growth inhibition [2, 7]","growth inhibition [2, 8]",growth inhibition ([2]; at 50.0 µM),"growth inhibition [3, 7]","growth inhibition [3, 8]",growth inhibition ([3]; at 50.0 µM),"growth inhibition [4, 7]","growth inhibition [4, 8]",growth inhibition ([4]; at 50.0 µM),"growth inhibition [5, 7]","growth inhibition [5, 8]",growth inhibition ([5]; at 50.0 µM),"growth inhibition [6, 7]","growth inhibition [6, 8]",growth inhibition ([6]; at 50.0 µM)
CC1Cc2cc(O)c(O)cc2-c2cc(O)c(O)cc2CC1C (configuration not stated),-6%,86% (active),72.1% (active),-11%,89% (active),83.8% (active),-9%,75% (active),80.7% (active),7%,85% (active),83.4% (active),-30%,93% (active),79.4% (active),-8%,93% (active),83.7% (active)
Cc1cc(C)c(C(=O)C(Br)C(Br)c2ccccc2)c(C)c1 (configuration not stated),54%,94% (active),95.6% (active),43%,97% (active),95.5% (active),63%,95% (active),95.8% (active),15%,91% (active),83.4% (active),47%,93% (active),94.5% (active),46%,94% (active),95.6% (active)
O=c1[nH]c2cc(Cl)ccc2nc1/C=C(\O)c1ccccn1,20%,79% (active),60%,7%,49%,37.8%,8%,71% (active),74.8% (active),8%,64%,34.1%,21%,27%,44.5%,-1%,82% (active),88% (active)
CCC(c1ccc(Cl)cc1)C(C#N)c1ccccc1 (configuration not stated),6%,40%,76.7% (active),7%,34%,49.2%,3%,53%,69.4%,2%,3%,-0.6%,1%,3%,40.4%,7%,30%,59%
C[C@]12CC[C@H](O)C[C@@H]1CC[C@@H]1[C@@H]2CC[C@]2(C)C=CC[C@@H]12,-3%,2%,49.4%,-7%,-4%,33.4%,-21%,1%,46.8%,-6%,0%,77.5% (active),9%,23%,95.1% (active),-24%,33%,58.8%
COc1cc2c(cc1O)C1C(O)C(O)C=C3CCN(C2)C31 (configuration not stated),4%,97% (active),85.5% (active),4%,97% (active),84.8% (active),5%,96% (active),82.5% (active),14%,96% (active),84% (active),2%,95% (active),85.5% (active),3%,97% (active),86.9% (active)
O=C(Nc1ccccc1)OCCCCl,-7%,-4%,9.1%,-7%,1%,-13.3%,-16%,25%,30.6%,25%,-7%,64.3%,-19%,-19%,7.3%,-23%,-8%,12.4%
Cc1nc(N)sc1N=Nc1ccccc1Br,-20%,89% (active),88% (active),-11%,97% (active),94.2% (active),0%,93% (active),92.1% (active),-5%,62%,91.3% (active),-1%,91% (active),95.8% (active),34%,96% (active),95.8% (active)
O=[N+]([O-])c1cccc2c[n+](Cc3ccccc3)ccc12,-1%,24%,41.7%,-1%,19%,1.65%,-4%,18%,10.1%,-13%,15%,38.4%,-7%,-5%,-1.05%,-7%,12%,12.3%
CC(=O)OC1SC(C)(C)n2c1nc1ccccc1c2=O (configuration not stated),1%,56%,44.1%,-5%,53%,23.7%,6%,51%,41%,-8%,43%,69.4%,1%,39%,18.8%,2%,50%,72% (active)
COc1ccc(CCN2CC(=O)N3CSCC3C2=O)cc1OC (configuration not stated),6%,24%,66.7%,5%,16%,7.05%,9%,27%,34.8%,4%,27%,25.4%,3%,28%,21.8%,-1%,14%,37.2%
O=[N+]([O-])c1ccc(S)c(Cl)c1,16%,95% (active),95.5% (active),20%,95% (active),87.7% (active),28%,95% (active),90.3% (active),0%,55%,52.6%,14%,95% (active),87.2% (active),45%,95% (active),93.5% (active)
O=C(OCc1ccccc1)c1ccccc1Cl,3%,21%,50.4%,-3%,0%,14.1%,2%,14%,40.2%,4%,-11%,-18.6%,10%,19%,30.9%,3%,14%,82.8% (active)
NC(=O)CCSC(=S)N1CCOCC1,-2%,-16%,-8.55%,-5%,-2%,-16.6%,-3%,4%,-8.35%,4%,-2%,29.1%,39%,-5%,-1.85%,1%,2%,-17.4%
CCOC(=O)N(c1ccccc1)N(CC)C(=O)/C(C)=N/Nc1ccc([N+](=O)[O-])cc1,6%,93% (active),97.7% (active),5%,94% (active),95.8% (active),9%,94% (active),97.7% (active),10%,95% (active),92.2% (active),-10%,92% (active),95.8% (active),-1%,94% (active),97% (active)
COc1ccc(C2c3cn[nH]c3CC3CCCCC32)cc1 (configuration not stated),25%,98% (active),75.8% (active),-8%,99% (active),83.8% (active),9%,98% (active),85.5% (active),31%,99% (active),89.8% (active),-20%,99% (active),88.3% (active),8%,98% (active),90.7% (active)
CCOC(=O)C(/C=N\C(=S)Nc1c(CC)cccc1C(C)(C)C)=C(/O)c1ccccc1,7%,61%,51.5%,0%,46%,49%,17%,35%,64.5%,-13%,43%,67.2%,-8%,73% (active),55.6%,4%,48%,63%
COc1cc(C2c3cc4c(cc3C(OC3CCCCO3)C3COC(=O)C23)OCO4)cc(OC)c1OC (configuration not stated),-2%,19%,31.9%,-1%,7%,18.6%,-10%,11%,23.4%,-3%,-2%,2.35%,4%,30%,54.4%,-6%,14%,33.9%
CN=C(N)N/N=C(\C)c1ccc2c(c1)Cc1cc(Cl)ccc1-2,34%,37%,98.8% (active),16%,38%,97% (active),13%,97% (active),98.7% (active),8%,56%,93.1% (active),7%,90% (active),98.7% (active),9%,97% (active),98.5% (active)
CN(C)C(=S)N1C(=S)N(c2ccccc2)C(=Nc2ccccc2)C1=Nc1ccccc1,-25%,-4%,49.4%,-9%,-11%,-23.6%,-3%,-12%,-5%,-18%,-12%,-18.3%,-13%,-8%,-30.1%,-20%,-24%,-7.7%
O=c1ccn(C2OC(COC(c3ccccc3)(c3ccccc3)c3ccccc3)C(O)C2O)c(=O)[nH]1 (configuration not stated),34%,98% (active),90.8% (active),27%,99% (active),92.9% (active),25%,99% (active),93.3% (active),30%,98% (active),92.4% (active),38%,98% (active),91.8% (active),31%,98% (active),90.3% (active)
C/C(=N\NC(=O)C[n+]1ccccc1)c1sc(-c2nc(C)c(/C(C)=N/NC(=O)C[n+]3ccccc3)s2)nc1C,95% (active),97% (active),97.2% (active),97% (active),99% (active),96.8% (active),98% (active),97% (active),96.9% (active),92% (active),97% (active),93% (active),95% (active),97% (active),96.8% (active),93% (active),98% (active),96.4% (active)
C=C(Cl)C(=NC(C)(C)C)Nc1ccccc1Cl,21%,42%,66.4%,14%,35%,59.5%,16%,40%,63.1%,31%,33%,50.8%,14%,32%,53.2%,27%,53%,85.8% (active)
CCCN(CCC)c1ccc(/C=C/c2ccnc3ccccc23)cc1,9%,74% (active),91.2% (active),-10%,88% (active),92% (active),-4%,82% (active),92.7% (active),-18%,60%,58%,-12%,88% (active),92% (active),-7%,86% (active),89.7% (active)
